# Biological target: Metabotropic glutamate receptor 3 (Rattus norvegicus) (UniProt P31422)
# Experiment: PubChem AID 623888
# Details: HEK/GIRK rat mGlu3, thallium flux fluorescence, Schild, at 30 µM; % glutamate max: glutamate max response with compound, stronger effect = lower value; glutamate response, % max: at 100 µM (top of the series), compound 30 µM
# Sequence of Metabotropic glutamate receptor 3 (Rattus norvegicus) (P31422 whole entry, looked up): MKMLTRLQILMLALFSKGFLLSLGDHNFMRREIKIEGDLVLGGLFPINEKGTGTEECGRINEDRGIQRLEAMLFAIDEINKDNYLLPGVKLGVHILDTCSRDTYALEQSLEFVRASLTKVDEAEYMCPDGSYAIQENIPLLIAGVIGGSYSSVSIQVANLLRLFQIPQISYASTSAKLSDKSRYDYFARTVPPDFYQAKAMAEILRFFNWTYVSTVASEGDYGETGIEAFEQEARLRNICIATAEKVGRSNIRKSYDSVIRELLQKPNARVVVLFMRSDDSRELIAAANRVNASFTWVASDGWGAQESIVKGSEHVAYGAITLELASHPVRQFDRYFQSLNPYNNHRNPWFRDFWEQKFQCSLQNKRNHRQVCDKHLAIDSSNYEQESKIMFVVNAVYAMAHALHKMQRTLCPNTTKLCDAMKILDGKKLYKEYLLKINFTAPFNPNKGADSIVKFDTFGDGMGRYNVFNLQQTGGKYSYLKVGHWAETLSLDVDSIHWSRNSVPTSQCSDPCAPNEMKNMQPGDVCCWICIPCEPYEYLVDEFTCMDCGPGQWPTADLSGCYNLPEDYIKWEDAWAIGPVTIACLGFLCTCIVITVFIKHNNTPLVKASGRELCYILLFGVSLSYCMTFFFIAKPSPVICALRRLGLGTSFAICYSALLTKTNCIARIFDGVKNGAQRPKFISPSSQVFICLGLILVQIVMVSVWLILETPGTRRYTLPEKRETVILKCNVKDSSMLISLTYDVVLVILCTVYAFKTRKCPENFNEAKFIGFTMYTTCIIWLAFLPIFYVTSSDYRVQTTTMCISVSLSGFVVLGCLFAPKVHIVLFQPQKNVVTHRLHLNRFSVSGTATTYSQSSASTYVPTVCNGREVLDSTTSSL
smiles,measurement,value
COc1ccc(C#Cc2ccc(C(=O)N3CCC[C@@H](CO)C3)cc2)cc1,% glutamate max,1.37%
same,"glutamate response, % max",2.62
